The record followed here is PubChem BioAssay (NCI).

This is part of a sample that, as a whole, favours compounds with a hit. Of some 83,000 tested, about 20% had one in any assay.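 Percent growth is the endpoint: 0 to 100 indicates growth inhibition (40 means 60% inhibition), 0 means no net growth, and negative values indicate cell death.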 Unmarked numbers belong to inactive results. Activity calls are given as the source filed them.

This test deals with OVCAR-8 ovarian. Briefly: NCI-60 one-dose screen, 48 h (100 = growth as untreated, 0 = no growth, -100 = all killed). To be noted: 10 µM unless noted. The procedure:
Growth inhibition of the OVCAR-8 human tumor cell line is measured as a screen for anti-cancer activity. Cells are grown in 96 well plates and exposed to the test compound for 48 hours. Compounds are tested at a single concentration, which is 10^-5 M for most compounds. The reported endpoint is percent growth (GI% or GIPRCNT), where numbers from 0 - 100% represent growth inhibition, and numbers from -100% - 0 represent cell death. For example, a value of 40 represents 60% growth inhibition. A value of 0 means no net growth occurred over the course of the experiment. A value of -40 indicates 40% of cells at the beginning of the experiment died by the end of the experiment. A value of -100 means all cells are dead at the end of the experiment.
NCI-60 Human Tumor Cell Lines Screen was performed using the standard one-dose NCI protocol, which is described in more detail at https://dtp.cancer.gov/discovery_development/nci-60/default.htm.
Compounds with GIPRCNT values below 10 were considered active. Activity score was based on GIPRCNT using the following formula: […]
Score is 0 for GIPRCNT values of 100 or above, 50 for GIPRCNT values of 0, and 100 for GIPRCNT values of -100.
`CN(C)CC1=NC2SC=C(c3ccccc3)C2C(=O)N1CC#N` (stereo not given): the growth was 97.1%.
Next, `Cc1ccc(NS(=O)(=O)c2ccc3c(c2)C(=O)CC(c2ccc(C(=O)C(C)C)cc2)N3)cc1C` (stereo not given): 73.4%; `COc1ccc(C(=O)Nn2c(NCC(=O)N3c4ccccc4Sc4ccccc43)nnc2-c2ccc(O)cc2)cc1`: 101%; `Nc1ccc2c(c1)c(N)nn2C(=O)Nc1ccc(Cc2ccccc2)cc1`: 83.5%.
With `NC(N)=Nc1nc2ccccc2n2c1nc1ccccc12`, the growth is 25.5%.
Next, `COc1cc2c(cc1-c1c(C)noc1C)ncc1nc(C3CCCCC3)n(C3CCC(OC(F)F)CC3)c12` (stereo not given): 40.5%; `COc1ccc2c(c1)[nH]c(=O)c1c3cccnc3cn21`: 8.08% (active); `FC(F)(F)c1cc(Nc2ccc3cc(OCCCN4CCOCC4)ccc3n2)ccc1Cl`: 31.3%.
Next, `COc1cc(C2CC(=O)Nc3c2c(C)nn3-c2nc3ccccc3[nH]2)c(OC)c(OC)c1OC` (stereo not given): 47.4%; `COc1cc(C(=O)/C=C/c2c(C(F)(F)F)nc3sccn23)cc(OC)c1OC`: 12.2%.
Next, `N#Cc1nc(C#N)c(Sc2ccccc2)c(Sc2ccccc2)c1Sc1ccccc1`: 3.62% (active); `Clc1cccc(Cl)c1C(Nc1nc2ccccc2s1)Nc1nc2ccccc2s1`: 108%; `C#CCOc1nc(C)cc(C)c1C#N`: 102%.
In the case of `Cc1cc(NCc2cc(Nc3ccnc4cc(Cl)ccc34)ccc2F)nc(Cl)n1`, the growth is 35.9%.
Regarding `Cn1c(=O)c2[nH]c(NN)nc2n(C)c1=O`, the growth is 129%.
In the case of `COC(=O)[C@]12CC[C@@H](C)[C@H](C)[C@@H]1C1=CC[C@@H]3[C@@]4(C)C(C=O)=C[C@@](C)(COS(C)(=O)=O)[C@@H]4C(=O)C[C@@]3(C)[C@]1(C)CC2` it was 44.6%; in that of `COc1cccc(C(=O)NCCNc2cc(-c3cn(-c4ccccc4)nc3-c3cccc(OC)c3)ccn2)c1`, 40%; in that of `COc1ccc2[nH]c(O)c(/C=c3/cc4c(c(-c5cc(OC)c(OC)c(OC)c5)n3)=Nc3ccccc3-4)c2c1`, 42%.
In the case of `COC(=O)c1c2c(c(C)[n+]([O-])c1C)C(=O)C(NCc1ccc(F)cc1)=CC2=O` it was -5.16% (active); in that of `O=[N+]([O-])c1ccc(N2c3ccncc3Sc3ccncc32)cc1`, 87%.
In the case of `CN1CCN(CCCOc2ccc3nc(Nc4ccc(F)c(F)c4)ccc3c2)CC1` it was 53.1%; in that of `NC1=NCc2nc3ccccc3c(=O)n2C1`, 102%; in that of `CCCCCCCCCCCCCCCCCCOc1ccc(CC(=O)OCC[N+]2(C)CCCC2)cc1`, 99.7%.
For `CC1=C([Se]CC(OC(=O)[C@@H](CO)NC(=O)OC(C)(C)C)C(=O)NC(C)(C)C)C(=O)c2ccccc2C1=O` (stereo not given in full), the growth was -84.9% (active).
For `O=C(N/N=C/c1ccncc1)c1ccc(C(F)(F)F)nc1Nc1cccc(C(F)(F)F)c1`, the growth was -4.88% (active).
As for `CCCCCCCC/C=C\CCCCCCCCOc1ccccc1CC(=O)NCC[N+](C)(C)C`, the growth is 64.4%.
Regarding `Cn1c(I)c(C#C[Si](C)(C)C)c(=O)n(C(=O)c2ccccc2)c1=O`, the growth was -20.6% (active).
In the case of `N#C/C(=C\c1ccc(Br)cc1)n1nnc2cc(F)c(F)cc21` it was 8.14% (active).
On to `CCN1C(=O)N(CC)C2Nn3c(s/c(=C\c4ccc(Cl)cc4Cl)c3=O)=NC21` (stereo not given), for which the growth was 36.1%.
Next, `O=C(COc1ccc(/C=C2\Oc3ccccc3C2=O)cc1)Nc1nc2c(s1)CCCC2`: 6.97% (active).
Next, `O=c1c2c3c(sc2nc(N/N=C/c2ccc(Br)cc2)n1Cc1ccccc1)CCCC3`: 45.9%; `Cc1ccc2nc3ccccc3c(NCc3ccccc3)c2c1`: 33.5%.
In the case of `CCCc1cc2c(=O)c(C(=O)OC)c[nH]c2cc1N(CC)CC` it was 102%; in that of `CCOC(=O)c1c2ncccc2n2c(=O)n(-c3ccccc3C)nnc12`, 99.1%; in that of `CC(C)CCC[C@@H](C)[C@H]1CC[C@H]2[C@@H](Nc3ccc(O)cc3)CCC[C@]12C`, 97.6%.
Consider `CC(C)(C)OC(=O)Nc1ccc2c(c1)C(NC(=O)Nc1cccc(C#N)c1)CC(C)(C)O2` (stereo not given), for which the growth is 45.6%.
In the case of `COc1ccc2c(c1)O/C(=C\c1cccc(OCC(=O)Nc3nc(C)c(C)s3)c1)C2=O`, the growth was 15.1%.
In the case of `COc1ccc(-c2nc3c(N)c(CO)c(C)nc3o2)cc1` it was 110%.
Take `Cc1ccccc1NC(=O)N/C(N)=N/c1nc(C)c(C)s1`: the growth was 30.8%.
In the case of `COc1ccc2occ(C3=C(c4c[nH]c5ccccc45)C(=O)N(O)C3=O)c2c1` it was 90.5%.
